Only some compounds are listed: those with a hit (about 21% of all), similar ones and a draw of the others.
CHX counter = counter-screen hit for Shiga toxin inhibitors, cycloheximide | AID 2314 | max response, % | 300,000 compounds, 12% hits | cell reporter, cycloheximide protein synthesis inhibition counterscreen; in the data active = max response mostly above about 13%, no sharp cut-off; inactive = mostly below about 14%; also: read at 38.3 µM for the half of the compounds with a filed dose; 0% is about no effect
Shiga inhibitor = Shiga toxin inhibition; Vero cells, Shiga toxin protein synthesis inhibition reporter; AID 2315; 290,000 compounds, 9.2% hits; inhibition, % at 38.7 µM; in the data active = inhibition mostly above about 28%, no sharp cut-off; inactive = mostly below about 43%; also: 0% is about no effect
Pf growth 96h = P. falciparum growth inhibition at 96 hour, primary screen for plastid delayed-death inhibitors. Potency, µM (titrated, usually from 28.7 µM), for inactives: top-dose activity change, negative = inhibition, most hits filed as inhibitors. P. falciparum luciferase reporter growth, 96 h. AID 504834. 320,000 compounds, 6.9% hits; also: potency is read from the fitted curve at half-maximal effect; % is scaled to controls: 0 for no effect and ±100 for the full control effect
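Parasite growth measured via integrated firefly luciferase reporter in P. falciparum. Infected erythrocytes at 2% hematocrit, 0.05% parasitemia final were treated 96 hours at 37 C under 5% CO2, and luminescence was read.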
Sm TGR block = blocks Schistosoma mansoni thioredoxin glutathione reductase; Q962Y6; purified TGR, DTNB reduction, TNB absorbance 405 nm; Potency, µM (titrated, usually from 114 µM), for the others: top-dose activity change, negative = inhibition, actives largely listed as inhibitors; 360,000 compounds, 3% hits; AID 485364; also: potency is read from the fitted curve at half-maximal effect; % is scaled to controls: 0 for no effect and ±100 for the full control effect; nearly all actives have a fitted effect of over 60% in size
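TGR 20 nM + NADPH 100 uM (dispensed conc.), cpd preinc 15 min RT; start with NADPH (500 uM addition) then DTNB (15 mM addition). Kinetic TNB absorbance, 405 nm filter. Four-parameter Hill fit across titration.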
NS1 inh = blocks influenza NS1 protein function. Potency, µM (doses to about 46.1 µM), for the others: at the highest dose activity, positive = more growth. 270,000 compounds, 0.4% hits. AID 2326; calls by dose curve; also: potency is read from the fitted curve at half-maximal effect; actives are rising curves; nearly all actives have a fitted effect of over 50% in size
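Recovery from NS1-induced slow growth read by OD600 in budding yeast switched to galactose assay medium (pH 6.0, -URA) at 1:100 dilution. Compound 23 nl per well; the matching strain lacking NS1 serves as control.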
Pf growth 48h = inhibits P. falciparum growth in the first generation, 48 h; P. falciparum luciferase growth in erythrocytes, 48 h; Potency, µM (top dose mostly 28.7 µM), for inactives: top-dose activity change, negative = inhibition, hits mostly inhibitors; 310,000 compounds, 5.9% hits; also: potency is read from the fitted curve at half-maximal effect; % is scaled to controls: 0 for no effect and ±100 for the full control effect
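In quantitative HTS format, infected erythrocytes bearing luciferase-reporter parasites were treated for a single generation at 37 C. Luminescence after adding detection reagent served as the growth measure.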
Active calls of the source: *; i = inactive; ? = inconclusive; . = no result given; + = active, no number; [ ] = another dose, or the depositor's remark. Unless noted, calls follow the shape of the dose curve; as a rule, active = well fitted curve in the direction sought with a large enough effect; inconclusive = small, poorly fitted or top-dose-only effect, or another doubt; inactive = no such curve, though single readings can be large; an effect the other way counts as inactive or inconclusive.

SMILES | CHX counter | Shiga inhibitor | Pf growth 96h | Sm TGR block | NS1 inh | Pf growth 48h
COc1ccc2[nH]c(=O)cc(C(=O)O)c2c1 | -3 | -8 | ? | -6% | 4% | 12%
Cc1cc(CC(C)C)n(-c2nc3ccccc3c(=O)n2OCc2ccccc2)n1 | 31* | 45 | 12µM* | 5% | -46% | ?
Cc1ccc(S(=O)(=O)NC(=O)Nc2ncn[nH]2)cc1 | . | . | . | . | -3% | .
Cc1ccc(C2C(C(=O)c3ccco3)=C(O)C(=O)N2c2nnc(C)s2)cc1 (stereo not given) | 1 | 17 | 13% | -34% | 11% | 29%
CCc1ccc2c(COC(=O)C3CSC4(C)CCC(=O)N34)cc(=O)oc2c1 (stereo not given) | . | . | ? | 2% | . | 12%
CCCCN(C)C(=O)C1CCN(CCCc2ccccc2)CC1 | 6 | -7 | . | 14% | 6% | 2.3µM*
O=C1c2cc([N+](=O)[O-])cc3cc([N+](=O)[O-])cc(c23)C(=O)N1c1ccccn1 | -2 | -5 | 34% | 50µM* | 6% | -15%
Cn1c(/C=C(\C#N)C(N)=S)ccc1-c1ccc(Br)cc1 | 15* | 27 | ? | -18% | 5% | ?
CC(C)Cc1cc(C(=O)N2CCN(c3ccc(F)cc3)CC2)no1 | 11 | 14 | -29% | 17% | -8% | 5%
CC(=O)Nc1ccc(S(=O)(=O)NCCSCc2ccco2)cc1 | -3 | 1 | . | ? | 24% | -7%
Cn1cnnc1SCC(=O)OCN1C(=O)c2ccccc2C1=O | -1 | 15 | . | -17% | ? | 24%
CCn1c(SCc2cccc(F)c2)nnc1-c1ccncc1 | -7 | 31 | -21% | -4% | 2% | -12%
O=c1oc2ccccc2nc1/C=C(\O)c1ccc(Br)cc1 | 27* | 39* | ? | ? | -90% | 1.9µM*
Cn1cnnc1SCC(=O)N1N=C(c2ccc(Cl)cc2)CC1c1ccco1 (stereo not given) | -1 | 17 | 5% | 32µM* | 0% | 7%
O=C(CC(Nc1ccccc1)c1ccc(F)cc1)c1ccccc1 (stereo not given) | 73* | 56* | 2.6µM* | 4% | 13% | 10%
O=C(NN1C(=O)C2C(C1=O)C1C=CC2C12CC2)c1cccc(Cl)c1 (stereo not given) | -2 | 19 | ? | -33% | 0% | 1%
O=C(CCl)Nc1cc(S(=O)(=O)N2CCCCCC2)ccc1Cl | -2 | -17 | ? | 16µM* | -28% | -13%
CS(=O)(=O)Cc1nc2ccccc2oc1=O | -3 | 30 | 6.6µM* | ? | -162% | ?
CCCOc1ccc(NC(=O)Cc2ccc(S(=O)(=O)N3CCOCC3)s2)cc1OCCC | . | . | ? | 0% | . | ?
O=C(O)c1cc(NC(=O)c2ccc(Cl)c([N+](=O)[O-])c2)cc(C(=O)O)c1 | -1 | -6 | 52% | -8% | . | 23%
O=c1cc(Nc2cccc(Br)c2)[nH]c(=O)[nH]1 | -2 | -4 | 12µM* | 1% | . | -18%
O=C(CCC(=O)c1ccc(Cl)cc1)OCC(=O)c1ccccc1 | -4 | 2 | ? | 22% | -14% | 9%
COc1ccc(/C=C/c2nnc(NC(=O)COc3ccc(C)cc3)s2)cc1 | 14* | -9 | 25% | 1% | 6% | 32%
COc1ccc(OC)c(-c2csc(NC(=O)COC(=O)c3ccc(NC(=O)CC#N)cc3)n2)c1 | . | . | ? | -3% | . | ?
Oc1cccc2cc3cccc(O)c3c(O)c12 | 8 | -17 | 27% | -21% | . | 20%
SMILES | CHX counter | Shiga inhibitor | Pf growth 96h | Sm TGR block | NS1 inh | Pf growth 48h
Cc1ccsc1/C=N/NC(=O)CNC(=O)c1cccc([N+](=O)[O-])c1C | 0 | -3 | -1% | 5% | 9% | 0%
Cc1ccc([N+](=O)[O-])c(C(=O)N/N=C/c2cccnc2)c1 | 13 | 10 | ? | 6% | 5% | ?
CCN(CC)S(=O)(=O)c1cccc(C(=O)N/N=C/c2ccc([N+](=O)[O-])o2)c1 | 11 | 21 | 4.1µM* | ? | . | ?
Cc1ccccc1OCCCn1c(=O)sc2ccccc21 | 66* | 106* | 144% | 14% | -55% | 9%
COc1ccc(CCNC(=O)c2c(N)n(CCN3CCOCC3)c3nc4ccccc4nc23)cc1OC | -5 | -3 | 4.7µM* | 0% | -11% | 9.3µM*
CCc1cccc(NC(=O)CSc2ncc3c(n2)-c2ccccc2N(Cc2ccccc2C)S3(=O)=O)c1 | . | . | . | 26% | . | .
CCOC(=O)COc1ccc2c(c1)C(=O)CC(C)(c1cccnc1)O2 (stereo not given) | 20 | -11 | 2.1µM* | 0% | -96% | 52%
Cc1ccc(Sc2cnccc2C#N)cc1 | -3 | 7 | ? | -6% | -6% | ?
C=CCn1cccc(C(=O)Nc2ccc(Cl)cc2)c1=O | 36* | 64* | 111% | 3% | -37% | 88%
COc1ccccc1N/C=C(\C#N)c1nc2ccccc2[nH]1 | 12 | 2 | 125% | 9% | -1% | ?
O=C(O)c1ccc(N/N=C/c2ccc(F)c(F)c2)cc1 | 15* | 35 | 174% | -3% | -31% | 258%
Cc1ccccc1CN1C(=O)c2ccccc2Sc2ccc(C(=O)N3CCOCC3)cc21 | . | . | . | 12% | . | .
Cc1cc(C)n2nnnc2c1C#N | 7 | -2 | 13µM* | 7% | 11% | 18%
O=C(NCc1cccc(Cl)c1)C1CCN(S(=O)(=O)c2ccc(F)cc2)CC1 | -1 | 3 | ? | 5% | -6% | ?
Cc1ccc(NC(=O)N2CCCc3ccccc32)cc1 | 31* | 86* | -18% | 1% | -2% | 0%
COC(=O)C(CCSC)NC(=O)c1cc2c(n(-c3ccc(Cl)cc3)c1=O)CCCC2=O (stereo not given) | . | . | . | 7% | . | .
COc1ccccc1CNc1ncccc1[N+](=O)[O-] | 1 | -3 | ? | -5% | -4% | -18%[0.00184 µM]
COc1ccc(CN=C2NC(=O)CC(C(=O)Nc3ccc(F)cc3)S2)cc1 (stereo not given) | -2 | 12 | ? | -17% | -6% | -8%
COc1ccc(Cl)cc1NC(=O)Nc1ccccc1C(N)=O | 8 | -9 | 24% | 9% | . | -6%
COc1cccc(CN2CC(C(=O)NC3CCC(O)CC3)CCC2=O)c1 (stereo not given) | -2 | -6 | 36% | -1% | -2% | -6%
COc1cc(CNC(C)c2ccccc2)cc(Cl)c1OCC(=O)Nc1ccccc1 (stereo not given) | 1 | 11 | ? | 20% | -14% | 12µM*
CCOc1ccc(CC(=O)Nc2ccc(S(=O)(=O)N3CCCC3)cc2)cc1 | 7 | -5 | -16% | 9% | -15% | -6%
CN1CCN(c2ccc(NC(=O)c3ccc([N+](=O)[O-])o3)cc2Cl)CC1 | 29* | 55 | 4% | ? | -5% | ?
O=c1cc(NCCc2ccccc2)c2ccccc2o1 | 24* | 42* | 9% | . | -53% | ?
O=C(CCl)NN=C(c1ccccc1)c1ccccc1 | 12 | 29 | ? | 11µM* | 0% | 4%
O=C(c1cn(CC2CCCCC2)nn1)N1CCN(c2ccc(F)cc2)CC1 | 30* | 49* | 15% | -18% | -22% | 4%

Assay outcomes as filed in PubChem.
